In PubChem BioAssay (NCATS):
Values joined by “and” are separate entries in the source; they are usually repeats but may differ in a detail not shown here. Equal entries are not always repeated. Inconclusive results are not listed. The source holds several records for some structures; these can differ, active in one and inactive in another. Active and inactive are the calls of the source. Unless noted, calls follow the shape of the dose curve; as a rule, active = well fitted curve in the direction sought with a large enough effect; inconclusive = small, poorly fitted or top-dose-only effect, or another doubt; inactive = no such curve, though single readings can be large; an effect the other way counts as inactive or inconclusive.

Columns and labels:
[1] = target: ATP-dependent 6-phosphofructokinase (Trypanosoma brucei brucei) (UniProt O15648); test: qHTS Assay to Find Inhibitors of T. brucei phosphofructokinase: hit validation (AID 492961);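 also: luminescence reports ADP formed as PFK phosphorylates fructose-6-phosphate with ATP; series mostly up to about 51 µM; % is scaled to controls: 0 for no effect and ±100 for the full control effect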
Outline: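 Measures ADP output of PFK (1.25 nM) at 0.1 mM ATP, 0.5 mM F6P, pH 8.0 TEA buffer with 5 mM MgCl2. No-enzyme wells define full inhibition; uninhibited enzyme wells define zero.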

[2] = target: Estrogen receptor (Homo sapiens) (UniProt P03372); test: qHTS assay for small molecule agonists of estrogen receptor alpha signaling (AID 588514; calls by dose curve;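 also: 0% = vehicle only and 100% = reference agonist; nearly all actives have a fitted effect of over 70% in size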)
Outline: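 Read-out: CCF4 fluorescence from a beta-lactamase reporter in ER-alpha-UAS-bla HEK 293 cells after 18 hrs of compound exposure at 37 C. Normalized to 20 nM 17-beta-estradiol (100%) and DMSO (0%).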

[3] = target: Androgen receptor (Homo sapiens) (UniProt P10275); test: qHTS assay for small molecule agonists of androgen receptor signaling (AID 588515; active = well fitted curve in the direction sought with a large enough effect in the signal ratio, with a control signal flat; the % refers to the signal ratio; also: % is scaled to controls: 0 for no effect and ±100 for the full control effect); conditions: AR-UAS-bla HEK293, beta-lactamase ratio, agonist 16 h; stronger effect = higher value
Outline: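 Stimulation of an AR-responsive β-lactamase reporter in GripTite HEK293 cells was measured after 16 h compound exposure at 37 °C, via CCF4 fluorescence after 2 h RT. EC50 from Hill fits, normalized to R1881 at 30 nM.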

[4] = target: Androgen receptor (Homo sapiens) (UniProt P10275); test: qHTS assay for small molecule antagonists of androgen receptor signaling (AID 588516; active = well fitted curve in the direction sought with a large enough effect in the signal ratio, with a control signal flat, not every such curve was filed as active; the % refers to the signal ratio; also: % is scaled to controls: 0 for no effect and ±100 for the full control effect)
Outline: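 Compounds tested in titration against 10 nM R1881 in AR-responsive bla reporter HEK 293 cells; CCF4 fluorescence (460/530 nm) after 16 h exposure gave IC50 and efficacy.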

[5] = Validation screen for small molecules that induce genotoxicity in human embryonic kidney (HEK293T) cells expressing luciferase-tagged ELG1 (AID 493106); also: 0% is about no effect
Outline: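 qHTS format; 2,000 HEK293T ELG1-luc cells/well; 23 nL compound via pin tool; 16 hr, 37 °C/5% CO2; ONE-Glo, 30 min RT; luminescence read.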

[6] = target: ATPase family AAA domain-containing protein 5 (Homo sapiens) (UniProt Q96QE3); test: Validation screen for small molecules that inhibit ELG1-dependent DNA repair in human embryonic kidney (HEK293T) cells expressing luciferase-tagged ELG1 (AID 493107); also: nearly all actives have a fitted effect of over 70% in size; also: potency is read from the fitted curve at half-maximal effect
Outline: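 ELG1-luciferase HEK293T reporter; 5-fluorouridine + compound/DMSO, 16 hr, 37 °C, 5% CO2; ONE-Glo 30 min RT; luminescence read, qHTS format.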

[7] = target: Thyrotropin-releasing hormone receptor (Homo sapiens) (UniProt P34981); test: qHTS for Small Molecule Agonists and Allosteric Enhancers of Human TRH Receptor: Validation Screen for Agonists (AID 493127;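 active = calcium activation more than 3 SD above the typical response in the agonist read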;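 also: intracellular calcium rise by fluo-8 fluorescence before TRH EC20 addition; 0% is about no effect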); conditions: TRH receptor agonist cell assay; at 2 µM; stronger effect = higher value
Outline: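 Read-out: intracellular calcium release measured kinetically by FDSS (fluo-8, ex 480/em 530 nm), 1 reading/s after a 10-cycle baseline. TRHR cells, 2000/well, cultured 18 h at 33.5C, dye-loaded at room temp. Compound-evoked positive calcium signal flags agonists.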

[8] = Nrf2 qHTS screen for inhibitors: Validation (AID 493153; active = well fitted inhibition curve with a large enough effect in the main read-out, with a control signal flat, not every such curve was filed as active; also: potency is read from the fitted curve at half-maximal effect); conditions: Potency: luciferase luminescence; viability change: measured here: cytotoxicity max response
Outline: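 Concentration-response test in A549 ARE_Fluc reporter cells (5% FBS OPTI-MEM), compound exposure 18-24 h at 37°C, 5% CO2. Cell viability measured first by CellTiter-Fluor fluorescence; ARE-driven luciferase luminescence then measured as Nrf2 activity.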

[9] = qHTS for Inhibitors of Cell Surface uPA Generation: Validation Assay (AID 493164);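 also: RAW 264.7 macrophage cells exposed to compound for 18 h; 0% is about no effect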
Outline: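 Compounds are titrated over seven points (2.45 nM–38.3 uM final) onto pre-plated RAW 264.7 cells and incubated for 18 h. Retained intracellular ATP, measured with ATP-Lite, indicates blocked lethal factor entry.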

[10] = target: Galactokinase (Homo sapiens) (UniProt P51570); test: qHTS Validation Assay for Inhibitors of Human Galactokinase (GALK) (AID 493189); also: 0% is about no effect
Outline: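 Enzyme activity is inferred from ATP consumption: human GALK phosphorylates galactose (100 uM) using 35 uM ATP for 1 h at room temperature, and luciferase-based Kinase-Glo Plus reports unconsumed ATP.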

[11] = Validation screen for small molecules that induce DNA re-replication in SW480 colon adenocarcinoma cells (AID 504364); also: potency is read from the fitted curve at half-maximal effect
Outline: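 Read-out: total Hoechst intensity of nuclei by fluorescence scanning imager; hits raise the fraction of nuclei with elevated DNA content. Cells received compound for 48 hr at 37 C before a 40 min stain.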

[12] = target: Peptidyl-prolyl cis-trans isomerase NIMA-interacting 1 (Homo sapiens) (UniProt Q13526); test: qHTS Validation Assay to Find Inhibitors of Pin1 (AID 504536; active = well fitted inhibition curve with a large enough effect in the polarisation, with a control signal flat, not every such curve was filed as active; the % refers to the polarisation;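 also: 0% = full Pin1 enzyme wells and -100% = no-enzyme wells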)
Outline: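 Fluorescence polarization competition: compounds (titration) displace HiFluor-488-labeled Pin1-1b peptide from Pin1 (0.3 uM final) in pH 7.5 HEPES buffer with DTT, 10 min at room temperature; %Activity normalized to no-enzyme wells, curves fitted.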

[13] = target: Phosphoglycerate kinase, glycosomal (Trypanosoma brucei brucei) (UniProt P07378); test: qHTS Validation Assay to Find Inhibitors of Phosphoglycerate Kinase (AID 504547);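 also: control wells lack PGK and mark full inhibition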
Outline: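 Luminescence end-point (Kinase-Glo Plus, 10 min) after a 60 min room-temperature coupled reaction. GAPDH at 100nM final supplies 1,3-BPG to PGK. Buffer: 100mM TEA pH 7.6, 5mM MgCl2, 0.01% Tween-20. Wells lacking PGK served as controls.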

[14] = target: phosphoglycerate mutase (Leishmania major) (UniProt Q4Q090); test: qHTS Validation Assay to Find Inhibitors of Phosphoglycerate Mutase (AID 504548); conditions: Potency: inhibition qHTS;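 also: end-point luminescence from Kinase-GloPlus after the PGAM reaction; series mostly up to about 58 µM; % is scaled to controls: 0 for no effect and ±100 for the full control effect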
Outline: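 L. major PGAM (1.25nM final) was added to substrate buffer and pinned compound, incubated 45 minutes at room temperature, then Kinase-GloPlus added; luminescence read after 10 minutes. Buffer: 100 mM TEA pH 7.6, 5 mM MgCl2, 0.01% Tween-20.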

[15] = target: Ubiquitin carboxyl-terminal hydrolase 1 (Homo sapiens) (UniProt O94782); test: Inhibitors of USP1/UAF1: Pilot qHTS (AID 504865); also: nearly all actives have a fitted effect of over 35% in size; also: potency is read from the fitted curve at half-maximal effect
Outline: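 Enzyme-free wells gave the negative control, while test wells held 1nM USP1/UAF1 preincubated with compound for 15 min at room temperature. Ub-Rho at 150nM final started the reaction, and fluorescence at 480/540 nm was recorded kinetically.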

[16] = qHTS for Inhibitors of ATXN expression: Validation of Cytotoxic Assay (AID 588349); also: % is scaled to controls: 0 for no effect and ±100 for the full control effect
Outline: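 Cytotoxicity counter-screen: HEK293 cells exposed to compound titrations, 72 hr, 37 degrees C. Read-out is intracellular ATP (CellTiter Glo luminescence) as a viability measure.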

[17] = qHTS for Inhibitors of ATXN expression: Validation (AID 588378); also: nearly all actives have a fitted effect of over 75% in size; also: potency is read from the fitted curve at half-maximal effect
Outline: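 After a 2 h attachment and 24 h compound incubation, HEK293-ATXN2-FFLuc wells are read for fluorescence at 405 nm excitation/525 nm emission as a viability measure, then for Bright-Glo luminescence reflecting ATXN2 expression.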

[18] = target: DNA dC->dU-editing enzyme APOBEC-3G (Homo sapiens) (UniProt Q9HC16); test: qHTS for inhibitors of Vif-A3G interactions: Validation (AID 588379); also: 0% is about no effect
Outline: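 Yellow fluorescence (Ex 488, Em 500-530) of Vif-coexpressing HeLa A3G-eYFP cells, scanned by Acumen cytometer, reports blocked A3G degradation. Cells plated at 700/well overnight at 37 deg C before compound addition, then a further overnight compound incubation at 37 deg C.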

[19] = target: Estrogen receptor (Homo sapiens) (UniProt P03372); test: qHTS assay for small molecule antagonists of estrogen receptor alpha signaling (AID 588513; active = well fitted curve in the direction sought with a large enough effect in the signal ratio, with a control signal flat, not every such curve was filed as active; the % refers to the signal ratio; also: % is scaled to controls: 0 for no effect and ±100 for the full control effect)
Outline: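 Antagonist-mode qHTS in ER-alpha-UAS-bla HEK 293 cells: compound titration, 0.5nM estradiol for 18 h, CCF4 fluorescence, Hill-derived IC50.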

Chain of Galactokinase (Homo sapiens) (P51570 whole entry, looked up): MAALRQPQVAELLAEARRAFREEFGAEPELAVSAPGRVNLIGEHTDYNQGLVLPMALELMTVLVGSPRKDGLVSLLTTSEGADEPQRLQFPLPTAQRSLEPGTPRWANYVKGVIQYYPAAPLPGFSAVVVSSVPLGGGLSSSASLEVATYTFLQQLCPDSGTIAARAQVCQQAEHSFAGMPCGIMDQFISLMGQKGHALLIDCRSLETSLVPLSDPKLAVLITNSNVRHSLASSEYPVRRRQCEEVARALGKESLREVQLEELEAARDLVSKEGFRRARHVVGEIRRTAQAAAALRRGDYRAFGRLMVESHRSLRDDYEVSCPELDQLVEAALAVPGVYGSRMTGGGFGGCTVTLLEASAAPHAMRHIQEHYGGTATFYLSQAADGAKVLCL
Chain of ATPase family AAA domain-containing protein 5 (Homo sapiens) (Q96QE3 whole entry, looked up, the tested form may be a part): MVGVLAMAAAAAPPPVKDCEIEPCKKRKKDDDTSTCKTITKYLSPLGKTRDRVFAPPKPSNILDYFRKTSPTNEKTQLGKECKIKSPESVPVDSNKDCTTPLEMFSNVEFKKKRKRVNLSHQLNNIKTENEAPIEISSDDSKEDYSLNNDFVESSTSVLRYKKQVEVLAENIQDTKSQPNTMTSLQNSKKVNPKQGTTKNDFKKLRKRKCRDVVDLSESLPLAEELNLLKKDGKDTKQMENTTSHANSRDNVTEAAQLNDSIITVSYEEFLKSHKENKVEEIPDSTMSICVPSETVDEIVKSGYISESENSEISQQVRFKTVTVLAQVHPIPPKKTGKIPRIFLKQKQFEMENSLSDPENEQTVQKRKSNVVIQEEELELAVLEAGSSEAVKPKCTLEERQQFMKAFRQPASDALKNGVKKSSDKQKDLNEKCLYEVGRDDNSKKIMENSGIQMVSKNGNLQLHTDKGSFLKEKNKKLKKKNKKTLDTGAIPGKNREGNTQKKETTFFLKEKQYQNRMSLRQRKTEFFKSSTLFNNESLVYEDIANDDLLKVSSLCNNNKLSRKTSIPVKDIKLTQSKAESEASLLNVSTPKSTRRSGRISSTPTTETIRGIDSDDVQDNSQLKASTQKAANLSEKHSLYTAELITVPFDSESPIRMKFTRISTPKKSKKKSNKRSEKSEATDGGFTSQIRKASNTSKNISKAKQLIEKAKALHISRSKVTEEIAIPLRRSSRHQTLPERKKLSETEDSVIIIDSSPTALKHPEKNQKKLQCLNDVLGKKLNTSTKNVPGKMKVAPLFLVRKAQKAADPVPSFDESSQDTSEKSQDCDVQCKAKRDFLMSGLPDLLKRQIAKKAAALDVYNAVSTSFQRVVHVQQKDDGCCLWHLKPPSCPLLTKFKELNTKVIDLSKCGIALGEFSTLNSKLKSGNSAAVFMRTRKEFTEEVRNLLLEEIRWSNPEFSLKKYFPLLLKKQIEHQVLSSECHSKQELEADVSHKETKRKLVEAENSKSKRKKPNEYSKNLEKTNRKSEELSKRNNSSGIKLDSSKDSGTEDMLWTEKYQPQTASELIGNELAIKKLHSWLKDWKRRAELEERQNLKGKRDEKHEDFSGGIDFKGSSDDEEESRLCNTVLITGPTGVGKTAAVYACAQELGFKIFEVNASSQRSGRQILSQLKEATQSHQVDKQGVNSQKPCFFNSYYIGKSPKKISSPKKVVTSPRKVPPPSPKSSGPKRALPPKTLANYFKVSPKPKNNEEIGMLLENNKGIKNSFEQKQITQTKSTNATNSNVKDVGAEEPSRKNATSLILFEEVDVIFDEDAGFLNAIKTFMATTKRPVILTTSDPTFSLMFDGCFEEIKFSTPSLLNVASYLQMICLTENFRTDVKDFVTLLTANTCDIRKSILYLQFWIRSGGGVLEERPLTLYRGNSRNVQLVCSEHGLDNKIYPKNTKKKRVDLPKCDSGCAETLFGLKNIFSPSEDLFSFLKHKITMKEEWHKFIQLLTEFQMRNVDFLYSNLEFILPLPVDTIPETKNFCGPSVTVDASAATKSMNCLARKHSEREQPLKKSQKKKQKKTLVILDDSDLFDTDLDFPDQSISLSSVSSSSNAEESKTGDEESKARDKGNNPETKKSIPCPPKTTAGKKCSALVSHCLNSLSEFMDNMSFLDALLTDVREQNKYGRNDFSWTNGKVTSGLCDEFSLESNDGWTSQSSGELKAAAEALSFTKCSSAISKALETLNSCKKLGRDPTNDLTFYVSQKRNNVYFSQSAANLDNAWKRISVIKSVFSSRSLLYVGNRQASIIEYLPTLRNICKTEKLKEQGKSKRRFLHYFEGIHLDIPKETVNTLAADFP
Chain of Peptidyl-prolyl cis-trans isomerase NIMA-interacting 1 (Homo sapiens) (Q13526 whole entry, looked up): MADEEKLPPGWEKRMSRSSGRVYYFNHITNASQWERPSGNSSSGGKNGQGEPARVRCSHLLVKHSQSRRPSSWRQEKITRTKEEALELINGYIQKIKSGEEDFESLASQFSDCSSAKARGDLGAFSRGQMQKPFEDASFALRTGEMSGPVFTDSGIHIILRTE
Chain of Ubiquitin carboxyl-terminal hydrolase 1 (Homo sapiens) (O94782 whole entry, looked up): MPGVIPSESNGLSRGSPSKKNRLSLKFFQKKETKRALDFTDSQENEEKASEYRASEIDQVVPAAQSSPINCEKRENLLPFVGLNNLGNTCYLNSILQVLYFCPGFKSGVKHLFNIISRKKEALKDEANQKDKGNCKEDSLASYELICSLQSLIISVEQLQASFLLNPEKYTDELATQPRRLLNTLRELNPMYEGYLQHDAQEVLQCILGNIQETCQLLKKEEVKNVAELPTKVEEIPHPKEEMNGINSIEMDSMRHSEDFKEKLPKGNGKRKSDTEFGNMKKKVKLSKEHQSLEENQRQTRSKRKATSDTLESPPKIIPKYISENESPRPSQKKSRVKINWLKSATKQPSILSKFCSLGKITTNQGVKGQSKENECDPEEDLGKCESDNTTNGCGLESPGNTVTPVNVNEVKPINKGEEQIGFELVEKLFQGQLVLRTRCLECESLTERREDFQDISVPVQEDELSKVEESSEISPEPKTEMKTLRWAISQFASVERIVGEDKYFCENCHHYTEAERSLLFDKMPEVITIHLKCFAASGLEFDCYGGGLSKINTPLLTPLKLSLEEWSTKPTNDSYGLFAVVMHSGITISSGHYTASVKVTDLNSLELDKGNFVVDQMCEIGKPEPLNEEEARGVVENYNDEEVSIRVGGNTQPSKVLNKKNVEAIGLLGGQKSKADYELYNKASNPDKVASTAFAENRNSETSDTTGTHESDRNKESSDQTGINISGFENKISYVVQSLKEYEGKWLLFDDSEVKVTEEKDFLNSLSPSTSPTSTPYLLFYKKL
Chain of Thyrotropin-releasing hormone receptor (Homo sapiens) (P34981 whole entry, looked up): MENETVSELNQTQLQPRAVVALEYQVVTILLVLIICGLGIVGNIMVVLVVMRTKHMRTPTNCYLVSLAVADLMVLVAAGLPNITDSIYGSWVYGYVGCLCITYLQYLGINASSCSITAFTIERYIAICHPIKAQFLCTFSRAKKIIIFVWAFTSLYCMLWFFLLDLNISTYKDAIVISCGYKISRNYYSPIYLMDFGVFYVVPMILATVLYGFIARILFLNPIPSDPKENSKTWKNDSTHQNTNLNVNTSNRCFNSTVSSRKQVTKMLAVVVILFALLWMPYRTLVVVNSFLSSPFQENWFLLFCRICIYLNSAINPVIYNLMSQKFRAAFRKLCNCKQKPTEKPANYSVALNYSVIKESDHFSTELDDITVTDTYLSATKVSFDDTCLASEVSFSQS
Chain of ATP-dependent 6-phosphofructokinase (Trypanosoma brucei brucei) (O15648 whole entry, looked up): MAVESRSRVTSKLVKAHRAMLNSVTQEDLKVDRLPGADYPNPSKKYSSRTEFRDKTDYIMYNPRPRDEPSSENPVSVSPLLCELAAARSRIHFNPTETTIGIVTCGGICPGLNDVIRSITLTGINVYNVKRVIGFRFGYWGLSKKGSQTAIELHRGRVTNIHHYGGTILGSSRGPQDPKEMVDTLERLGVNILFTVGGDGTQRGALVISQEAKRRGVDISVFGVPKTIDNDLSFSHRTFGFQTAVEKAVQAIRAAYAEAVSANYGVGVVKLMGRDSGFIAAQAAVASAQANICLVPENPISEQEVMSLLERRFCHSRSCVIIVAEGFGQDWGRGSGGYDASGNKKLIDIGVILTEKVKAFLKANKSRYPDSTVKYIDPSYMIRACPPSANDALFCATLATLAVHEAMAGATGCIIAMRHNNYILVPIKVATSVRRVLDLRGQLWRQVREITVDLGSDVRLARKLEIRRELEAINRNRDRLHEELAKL
Chain of DNA dC->dU-editing enzyme APOBEC-3G (Homo sapiens) (Q9HC16 whole entry, looked up): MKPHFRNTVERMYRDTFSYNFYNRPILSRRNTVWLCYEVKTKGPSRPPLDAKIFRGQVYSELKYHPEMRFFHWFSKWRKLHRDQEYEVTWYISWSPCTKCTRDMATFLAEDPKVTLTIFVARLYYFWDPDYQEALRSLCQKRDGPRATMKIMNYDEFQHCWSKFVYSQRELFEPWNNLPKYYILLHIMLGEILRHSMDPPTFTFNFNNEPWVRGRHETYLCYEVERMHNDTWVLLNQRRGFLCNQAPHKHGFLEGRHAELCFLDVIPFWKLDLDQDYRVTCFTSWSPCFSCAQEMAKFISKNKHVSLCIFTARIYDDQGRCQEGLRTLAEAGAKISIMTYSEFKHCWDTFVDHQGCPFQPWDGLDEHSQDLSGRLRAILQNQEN
Chain of Phosphoglycerate kinase, glycosomal (Trypanosoma brucei brucei) (P07378 whole entry, looked up): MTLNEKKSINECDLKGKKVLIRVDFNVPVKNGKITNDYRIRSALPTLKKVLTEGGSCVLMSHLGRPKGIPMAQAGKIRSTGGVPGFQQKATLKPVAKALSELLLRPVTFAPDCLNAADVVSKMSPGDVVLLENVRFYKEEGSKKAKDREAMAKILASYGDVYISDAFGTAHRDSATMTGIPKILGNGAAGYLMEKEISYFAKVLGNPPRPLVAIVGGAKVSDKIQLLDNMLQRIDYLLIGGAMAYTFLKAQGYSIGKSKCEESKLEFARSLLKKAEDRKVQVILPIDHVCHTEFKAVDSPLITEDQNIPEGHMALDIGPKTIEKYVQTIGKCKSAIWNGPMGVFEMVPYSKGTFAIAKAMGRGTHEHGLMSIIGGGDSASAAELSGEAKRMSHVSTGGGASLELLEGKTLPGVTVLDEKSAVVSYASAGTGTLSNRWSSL

Nc1cc(-c2ccncc2)c[nH]c1=O
inactive: outcome [1] | Potency [2] | activation [3] 4.65% | outcome [4]

CN(C)c1nc2c(Br)c(Br)c(Br)c(Br)c2[nH]1
-13.2%: viability change [8]
active: Potency [6] 1.46 µM | Potency [8] 16.4 µM
inactive: Potency [5] | activation [7] 5.88% | outcome [9] | Potency [10] | Potency [11] | Potency [12] | Potency [13] | Potency [14] | Potency [15] | Potency [16] | Potency [17]

COc1cc(/C=C/C(=O)N2CCN(CC(=O)N3CCCC3)CC2)cc(OC)c1OC
inactive: outcome [1] | Potency [15]

NC(=O)C(=O)O
4.28%: viability change [8]
inactive: Potency [5] | Potency [6] | activation [7] 1% | Potency [8] | outcome [9] | Potency [10] | Potency [11] | Potency [12] | Potency [13] | Potency [14] | Potency [15] | Potency [16] | Potency [17]

O=c1[nH]c2cc([N+](=O)[O-])c([N+](=O)[O-])cc2[nH]c1=O
0.435%: viability change [8]
inactive: Potency [5] | Potency [6] | activation [7] 1.31% | Potency [8] | outcome [9] | Potency [10] | Potency [11] | Potency [12] | Potency [13] | Potency [14] | Potency [15] | Potency [16] | Potency [17] | Potency [18]

CCCCC[C@H](O)/C=C/[C@@H]1[C@@H](C/C=C\CCCC(=O)O)[C@@H](O)C[C@H]1O
inactive: outcome [1] | Potency [15]

O=C1CN(/N=C/c2ccc([N+](=O)[O-])o2)C(=O)N1
inactive: outcome [1] | outcome [19]
inactive and 50.1 µM (active): Potency [15]

COc1cccc(OC)c1OCCNCC1COc2ccccc2O1 (stereo unspecified)
4.98%: viability change [8]
inactive: Potency [5] | Potency [6] | activation [7] -3.69% | Potency [8] | outcome [9] | Potency [10] | Potency [11] | Potency [12] | Potency [13] | Potency [14] | Potency [15] | Potency [17]

C=C(Nc1ccc(OCC)cc1)Nc1ccc(OCC)cc1
inactive: outcome [1] | Potency [15]

COc1cc(C(O)CO)ccc1OS(=O)(=O)O (stereo unspecified)
inactive: Potency [5] | Potency [6] | activation [7] -2.69% | outcome [9] | Potency [10] | Potency [11] | Potency [12] | Potency [13] | Potency [14] | Potency [15] | Potency [17]

O=C(O)CC1CCCc2ccccc2C1O (stereo unspecified)
inactive: Potency [5] | Potency [6] | activation [7] 0.625% | Potency [8] | outcome [9] | Potency [10] | Potency [11] | Potency [12] | Potency [13] | Potency [14] | Potency [15] | Potency [17]
2.15%: viability change [8]

CC1CN(S(=O)(=O)c2cccc3cnccc23)CCN1 (stereo unspecified)
active: Potency [6] 20.6 µM
inactive: Potency [5] | activation [7] 1.06% | outcome [9] | Potency [10] | Potency [11] | Potency [12] | Potency [13] | Potency [14] | Potency [15] | Potency [17]

CC(COc1ccc(/C=C/c2ccccc2)cc1)[N+](C)(C)C (stereo unspecified)
inactive: Potency [5] | Potency [6] | activation [7] 0.125% | outcome [9] | Potency [10] | Potency [11] | Potency [12] | Potency [13] | Potency [14] | Potency [15] | Potency [17]

Clc1ccc(N2CCN(Cc3c[nH]c4ncccc34)CC2)cc1
inactive: Potency [5] | Potency [6] | activation [7] 2.19% | Potency [8] | outcome [9] | Potency [10] | Potency [11] | Potency [12] | Potency [13] | Potency [14] | Potency [18]
active: Potency [15] 50.1 µM
-2.66%: viability change [8]

CCCCCCCCCCCCCCCCCC(=O)OC(CC(=O)O)C[N+](C)(C)C (stereo unspecified)
active: Potency [11] 11.6 µM
inactive: Potency [5] | Potency [6] | activation [7] -0.5% | outcome [9] | Potency [10] | Potency [12] | Potency [13] | Potency [14] | Potency [17]

NC(CCCP(=O)(O)O)C(=O)O (stereo unspecified)
inactive: Potency [5] | Potency [6] | activation [7] 0.562% | Potency [8] | outcome [9] | Potency [10] | Potency [11] | Potency [12] | Potency [13] | Potency [14] | Potency [16] | Potency [17]
3.42%: viability change [8]

CN1CCc2cc(O)c(O)cc2C(c2ccccc2)C1 (stereo unspecified)
inactive: Potency [5] | Potency [6] | activation [7] -0.188% | outcome [9] | Potency [10] | Potency [11] | Potency [12] | Potency [13] | Potency [14] | Potency [15]

CCCCC/C=C\CC(O)/C=C/c1cccc(CC(O)CCCCO)n1 (stereo unspecified)
-0.641%: viability change [8]
inactive: Potency [5] | Potency [6] | activation [7] -2.94% | Potency [8] | outcome [9] | Potency [10] | Potency [11] | Potency [12] | Potency [13] | Potency [14] | Potency [16] | Potency [17]

COc1cc2c(CCNC(C)=O)c[nH]c2cc1Cl
inactive: Potency [5] | Potency [6] | activation [7] 0.375% | Potency [8] | outcome [9] | Potency [10] | Potency [11] | Potency [12] | Potency [13] | Potency [14] | Potency [15] | Potency [17] | Potency [18]
2.33%: viability change [8]

NCCNC(=O)c1ncsc1-c1cccc(F)c1
1.7%: viability change [8]
inactive: Potency [5] | Potency [6] | activation [7] -2.38% | Potency [8] | outcome [9] | Potency [10] | Potency [11] | Potency [12] | Potency [13] | Potency [14] | Potency [15] | Potency [17]

O=C1O/C(=C/Br)CCC1c1cccc2ccccc12 (stereo unspecified)
inactive: Potency [5] | activation [7] -3.56% | outcome [9] | Potency [10] | Potency [11] | Potency [12] | Potency [13] | Potency [14]
active: Potency [6] 18.3 µM | Potency [17] 25.1 µM
